Results on 40 molecules are retold here after PubChem BioAssay (Tox21).

Each structure is given as a SMILES string. Results filed as inconclusive are left out. Where a call stands in place of a potency, no number is given. Unmarked numbers belong to inactive results. Activity calls are given as the source filed them. Calls come from the whole dose curve.
Potency is the fitted concentration of half-maximal effect.

A short description of this assay: qHTS assay for small molecule agonists of the p53 signaling pathway - cell viability (AID 651633).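 For activity change, negative = cytotoxicity: p53RE-bla HCT reporter cells with a stable beta-lactamase p53 reporter.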 Note: nearly all actives have a fitted effect of over 30% in size. As to conditions: p53RE-bla HCT-116 viability, ATP luminescence, 16 h; series mostly up to 83.3 µM. The text has this: National Center for Advancing Translational Sciences [NCATS]
NIH Chemical Genomics Center [NCGC]
U.S. Environmental Protection Agency [EPA]
National Institutes of Environmental Health Sciences [NIEHS]
National Toxicology Program [NTP]
U.S. Food and Drug Administration [FDA]
p53, a tumor suppressor protein, is activated following cellular insult, including DNA damage and other cellular stresses. The activation of p53 regulates cell fate by inducing DNA repair, cell cycle arrest, apoptosis, or cellular senescence. The activation of p53, therefore, is a good indicator of DNA damage and other cellular stresses. […] The activation of the reporter gene under culture conditions can be detected by fluorescence intensity. This cell line was used to screen the Tox21 compound library in a 1536-well plate format and to identify agonists that activate the p53 signaling pathway.
Tox21 Assay Protocol Summary:
The p53RE-bla cells were dispensed at 4,000 cells/5 ul/well in 1536-well black wall/clear bottom plates using a Multidrop dispenser. After the assay plates were incubated at a 37 C/5% CO2 incubator for 5 hours, 23 nL of compounds dissolved in DMSO, positive controls or DMSO only was transferred to the assay plate by a pin tool. The plates were incubated at 37 C for 16 hours. After 1 uL of LiveBLAzerTM B/G FRET substrate was added using a Flying Reagent Dispenser, the plates were incubated at room temperature for 2 hours, and fluorescence intensity was measured by an Envision plate reader.
For cell viability readout that measures cytotoxicity, 4 ul/well of CellTiter-Glo reagent was added into the assay plates using a Flying Reagent Dispenser. After 30 min incubation at room temperature, the luminescence intensity in the plates was measured using a ViewLux plate reader.
(qHTS replaces the single test concentration by a dilution series.)
With `C=CCOC(=O)CCC1CCCCC1`, the Potency entry was “inactive”.

Regarding `C/C=C/C(=O)CC`, the activity change, negative = cytotoxicity was -24.4% [at 17.9 µM]. For the molecule `O=CC1CC=CCC1` (stereo not given), the Potency entry was “inactive”. Take `ClCCOCCOCCCl`: the Potency result was “inactive”. `CCCCCCCC#N`: the Potency result was “inactive”. As for `OC(C#CCN1CCCC1)(c1ccccc1)c1ccccc1`, the Potency entry was “inactive”. Still for that read-out and setting: next, `C/C(=C(\CCOP(=O)(O)O)SC(=O)c1ccccc1)N(C=O)Cc1cnc(C)nc1N`: “inactive”; `CCc1c(C(=O)NN2CCCCC2)nn(-c2ccc(Cl)cc2Cl)c1-c1ccc(Br)cc1`: 13.7 µM (active); `Nc1cccc([N+](=O)[O-])c1`: “inactive”. The same measure, in the same setting: next, `Cn1c(=O)cc(Oc2ccc(F)cc2F)c2cnc(NCC(C)(C)O)nc21`: “inactive”.

On to `CCOC(=O)C(F)(F)F`, for which the Potency result is “inactive”. Regarding `Nc1c(CC(=O)O)cccc1C(=O)c1ccc(Br)cc1`, the Potency entry was “inactive”. With `Nc1ccc(N)c2c1C(=O)c1ccccc1C2=O`, the Potency result was “inactive”. Still for that read-out and setting: the value for `NCC(=O)CCC(=O)O` was “inactive”; that for `CN(C)CCCN1c2ccccc2Sc2ccccc21` was “inactive”; that for `CCCCc1nc2cccnc2n1Cc1ccc(-c2ccccc2-c2nnn[nH]2)cc1` was “inactive”.

Regarding `O=C(O)c1ccco1`, the Potency result was “inactive”. As to `NCc1ccccc1Sc1ccccc1CO`, the Potency entry is “inactive”. In the case of `CCCCCCCCCCCc1ccccc1`, the Potency result was “inactive”. Turning to `COc1ccc(S(=O)(=O)N2C(=O)[C@@](c3ccccc3OC)(N3C[C@H](O)C[C@H]3C(=O)N(C)C)c3cc(Cl)ccc32)c(OC)c1`, the Potency result was “inactive”. Same read-out and setting: the value for `O=C1c2ccccc2S(=O)(=O)N1CCCCN1CCN(c2ncccn2)CC1` was “inactive”. Same read-out and setting: the value for `C[N+](C)(C)CCOC(=O)CCC(=O)OCC[N+](C)(C)C` was “inactive”; that for `Nc1ccccc1S(=O)(=O)c1ccccc1` was “inactive”.

With `C=C(C)C(=O)OCCOCC`, the Potency entry was “inactive”.

With `S=C([S-])NCCNC(=S)[S-].[Mn+2]`, the Potency result was “inactive”.

For `CCCCC(CC)COC(=O)CCCCCCCCC(=O)OCC(CC)CCCC` (stereo not given), the Potency result is “inactive”. `O=C(O)c1nc(Cl)c(Cl)c(Cl)c1Cl`: the Potency entry was “inactive”.

With `O=C(O)CNCC(=O)O`, the activity change, negative = cytotoxicity was 6.66% [at 8.08 µM]. Regarding `O=C(NCCO[N+](=O)[O-])c1cccnc1`, the Potency result was “inactive”. The same measure, in the same setting: the value for `Brc1c2ccccc2cc2ccccc12` was “inactive”; that for `C=CC1CC2C=CC1C2` (stereo not given) was “inactive”; that for `CCOCC(O)COc1ccc(NC(=O)CC[S+](C)C)cc1` (stereo not given) was “inactive”.

On to `CC(=O)NO`, for which the Potency entry was “inactive”.

`CCCCC(CC)COC(=O)COc1ccc(Cl)cc1Cl` (stereo not given): the Potency result is “inactive”. The same measure, in the same setting: the value for `CCCCCCCC/C=C\CCCCCCCC(=O)OCC` was “inactive”; that for `O=C(Nc1ccc(S(=O)(=O)N2CCOCC2)cc1)c1cc(Cl)ccc1NS(=O)(=O)c1ccc(Cl)s1` was 9.44 µM (active).

With `CC(=O)c1cccc([N+](=O)[O-])c1`, the Potency result was “inactive”. `COc1ccc(C(=O)N2CCN(CC(=O)N3CCOCC3)CC2)cc1`: the Potency result was “inactive”. Take `O=C1C(O)=C(O)C(=O)C(O)=C1O`: the Potency result was “inactive”. For the molecule `CC(C)(C)OCC1CO1` (stereo not given), the Potency result is “inactive”.
